Assay results as given in PubChem BioAssay (NCI).
About 83,000 compounds went through this panel and 20% of them were active in at least one assay; those are over-represented in the sample as a whole.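 Note: values are percent growth. 100 is the growth of untreated cells, values between 100 and 0 indicate rising inhibition; between -100 and 0 indicates cell death.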 The source made the active and inactive calls. Rule for the calls: active = growth percent below 10; inactive = the rest.

How the values were obtained:
Test in all cases: NCI-60 one-dose screen, 48 h (100 = growth as untreated, 0 = no growth, -100 = all killed)
Settings in all cases: 10 µM unless noted
DU-145 prostate = system: DU-145 prostate
K-562 leukemia = system: K-562 leukemia
MALME-3M melanoma = system: MALME-3M melanoma
MDA-MB-231 breast = system: MDA-MB-231 breast
RXF 393 renal = system: RXF 393 renal
SF-268 CNS = system: SF-268 CNS
SF-295 CNS = system: SF-295 CNS
SF-539 CNS = system: SF-539 CNS
UACC-257 melanoma = system: UACC-257 melanoma
M14 melanoma = system: M14 melanoma
HCT-15 colon = system: HCT-15 colon
HT29 colon = system: HT29 colon
SNB-75 CNS = system: SNB-75 CNS
SNB-19 CNS = system: SNB-19 CNS
U251 CNS = system: U251 CNS
SK-MEL-5 melanoma = system: SK-MEL-5 melanoma
LOX IMVI melanoma = system: LOX IMVI melanoma
SK-MEL-28 melanoma = system: SK-MEL-28 melanoma
UACC-62 melanoma = system: UACC-62 melanoma
PC-3 prostate = system: PC-3 prostate

Measured: growth

O=C(Nc1cccc(-n2ccc3c(NC(=O)c4ccccc4)ncnc32)c1)Nc1ccc(Cl)c(C(F)(F)F)c1
inactive: DU-145 prostate 42.2% | K-562 leukemia 13.6% | MALME-3M melanoma 46.5% | MDA-MB-231 breast 42.3% | RXF 393 renal 14.6% | SF-268 CNS 38.1% | SF-295 CNS 14.2% | SF-539 CNS 39.1% | UACC-257 melanoma 36% | M14 melanoma 28.1% | HCT-15 colon 34.1% | HT29 colon 26.6% | SNB-75 CNS 44.4% | SNB-19 CNS 46.5% | U251 CNS 31.7% | SK-MEL-5 melanoma 19% | LOX IMVI melanoma 24.7% | SK-MEL-28 melanoma 49.4%

COc1cc2c(/C=C3/C(=O)Nc4ccc(O)cc43)c(Cl)n(Cc3cc(OC)c(OC)c(OC)c3)c2cc1C
inactive: DU-145 prostate 20.4% | MDA-MB-231 breast 61% | SF-268 CNS 24% | SF-295 CNS 38.9% | UACC-257 melanoma 20.5% | M14 melanoma 11.5% | HCT-15 colon 38.1% | HT29 colon 10.4% | SNB-75 CNS 32.2% | SNB-19 CNS 20.2% | U251 CNS 32.2% | UACC-62 melanoma 36.6% | LOX IMVI melanoma 39.7% | SK-MEL-28 melanoma 45.2%
active: K-562 leukemia -30.7% | MALME-3M melanoma 2.88% | RXF 393 renal -20.9% | SF-539 CNS -16.7% | SK-MEL-5 melanoma -64.5%

COc1ccc(C(=O)NC(=O)Nc2ccc3c(c2)NC(=O)/C3=C\c2[nH]c(C)c(CCC(=O)O)c2C)c(F)c1
active: SF-539 CNS -5.86%
inactive: DU-145 prostate 42.7% | K-562 leukemia 23.9% | MALME-3M melanoma 40.6% | MDA-MB-231 breast 71.5% | RXF 393 renal 21.1% | SF-268 CNS 35% | SF-295 CNS 42.7% | UACC-257 melanoma 14.1% | M14 melanoma 33.2% | HCT-15 colon 39.6% | HT29 colon 55.6% | SNB-75 CNS 44.2% | SNB-19 CNS 27% | PC-3 prostate 30.2% | SK-MEL-5 melanoma 25.2% | UACC-62 melanoma 25.7% | LOX IMVI melanoma 26.9% | SK-MEL-28 melanoma 31.1%

O=C(/C=C/c1ccccc1)Oc1ccc(/C=C/c2cc(OC(=O)/C=C/c3ccccc3)cc(OC(=O)/C=C/c3ccccc3)c2)cc1
inactive: DU-145 prostate 104% | K-562 leukemia 94.8% | MALME-3M melanoma 91.2% | MDA-MB-231 breast 104% | RXF 393 renal 114% | SF-268 CNS 99.5% | SF-295 CNS 101% | SF-539 CNS 91.8% | UACC-257 melanoma 81.7% | M14 melanoma 100% | HCT-15 colon 103% | HT29 colon 90.1% | SNB-75 CNS 80.5% | SNB-19 CNS 96.2% | PC-3 prostate 87.5% | SK-MEL-5 melanoma 107% | UACC-62 melanoma 103% | LOX IMVI melanoma 98.4% | SK-MEL-28 melanoma 107%

CC1CCc2cc(F)cc3c(=O)c(C(=O)O)cn1c23 (stereo unspecified)
inactive: DU-145 prostate 110% | K-562 leukemia 92.6% | MALME-3M melanoma 99.9% | MDA-MB-231 breast 82.8% | RXF 393 renal 108% | SF-268 CNS 105% | SF-295 CNS 97.6% | SF-539 CNS 107% | UACC-257 melanoma 101% | M14 melanoma 97.6% | HCT-15 colon 105% | HT29 colon 116% | SNB-75 CNS 109% | SNB-19 CNS 93.1% | PC-3 prostate 96.6% | SK-MEL-5 melanoma 102% | UACC-62 melanoma 92.8% | LOX IMVI melanoma 69.1% | SK-MEL-28 melanoma 120%

CN1CCN(CC(O)COc2c(Br)c(Br)c(Br)c3c2OC(C)(C)C3)CC1 (stereo unspecified)
inactive: DU-145 prostate 89.9% | MDA-MB-231 breast 49.7% | RXF 393 renal 29.4% | SF-268 CNS 63.8% | SF-295 CNS 38.7% | SF-539 CNS 58.3% | UACC-257 melanoma 99.9% | HCT-15 colon 28.7% | SNB-75 CNS 90.7% | U251 CNS 56.4% | PC-3 prostate 53%
active: K-562 leukemia -16.5% | MALME-3M melanoma -36.9% | M14 melanoma -53.5% | HT29 colon -12.8% | SK-MEL-5 melanoma -86% | UACC-62 melanoma -59.5% | LOX IMVI melanoma 4.05%

CC(C)(c1ccc(OCC(O)CNCc2ccco2)cc1)c1ccc(OCC(O)CNCc2ccco2)cc1 (stereo unspecified)
inactive: DU-145 prostate 92% | K-562 leukemia 60.8% | MALME-3M melanoma 98% | MDA-MB-231 breast 62.4% | RXF 393 renal 76.4% | SF-268 CNS 77.7% | SF-295 CNS 95.2% | SF-539 CNS 89.7% | UACC-257 melanoma 92.8% | M14 melanoma 92.1% | HCT-15 colon 82.8% | HT29 colon 78.5% | SNB-75 CNS 80.1% | U251 CNS 70.1% | PC-3 prostate 75.6% | SK-MEL-5 melanoma 91.7% | UACC-62 melanoma 104% | LOX IMVI melanoma 86.1% | SK-MEL-28 melanoma 101%

c1nc(SC2=NCCN2)c2[nH]cnc2n1
inactive: DU-145 prostate 37.3% | K-562 leukemia 14.3% | MALME-3M melanoma 47.3% | MDA-MB-231 breast 37.7% | RXF 393 renal 59.7% | SF-268 CNS 46.5% | SF-295 CNS 29.1% | SF-539 CNS 24.3% | UACC-257 melanoma 66.8% | M14 melanoma 14.7% | HCT-15 colon 57.8% | HT29 colon 35.3% | SNB-75 CNS 52.7% | U251 CNS 79.4% | PC-3 prostate 57.5% | SK-MEL-5 melanoma 79.1% | UACC-62 melanoma 19.1% | SK-MEL-28 melanoma 95.4%
active: LOX IMVI melanoma 6.53%

COc1ccc(-c2nn(-c3ccc(NC(=O)c4cc(C(F)(F)F)cc(C(F)(F)F)c4)cc3)cc2-c2ccncc2)cc1Cl
inactive: DU-145 prostate 76.7% | K-562 leukemia 29% | MALME-3M melanoma 95.1% | MDA-MB-231 breast 49.3% | SF-268 CNS 68.7% | SF-295 CNS 33.1% | SF-539 CNS 67.7% | UACC-257 melanoma 78.8% | M14 melanoma 40.1% | HCT-15 colon 46% | HT29 colon 53.7% | SNB-75 CNS 72.5% | SNB-19 CNS 85.7% | PC-3 prostate 45.1% | SK-MEL-5 melanoma 69.1% | UACC-62 melanoma 55.6% | LOX IMVI melanoma 46.4% | SK-MEL-28 melanoma 79.9%
active: RXF 393 renal -6.8%

CCCCCCCCCCCC(=O)OCCNC(=O)C[n+]1ccccc1
inactive: DU-145 prostate 131% | K-562 leukemia 117% | MALME-3M melanoma 96.3% | MDA-MB-231 breast 99.6% | RXF 393 renal 110% | SF-268 CNS 104% | SF-295 CNS 78.7% | SF-539 CNS 105% | UACC-257 melanoma 106% | M14 melanoma 102% | HCT-15 colon 110% | HT29 colon 93.7% | SNB-75 CNS 96.5% | SNB-19 CNS 102% | PC-3 prostate 92.5% | SK-MEL-5 melanoma 100% | UACC-62 melanoma 104% | LOX IMVI melanoma 106% | SK-MEL-28 melanoma 109%

COc1ccc(CCNC=O)cc1OC
inactive: DU-145 prostate 102% | K-562 leukemia 115% | MALME-3M melanoma 90% | MDA-MB-231 breast 112% | RXF 393 renal 87.9% | SF-268 CNS 104% | SF-295 CNS 103% | SF-539 CNS 91.5% | UACC-257 melanoma 108% | M14 melanoma 100% | HCT-15 colon 103% | HT29 colon 114% | SNB-75 CNS 80.7% | SNB-19 CNS 92.4% | PC-3 prostate 100% | SK-MEL-5 melanoma 95.5% | UACC-62 melanoma 103% | LOX IMVI melanoma 98.1%

FC(F)(F)c1cccc([Si](F)(c2cccc(C(F)(F)F)c2)c2cccc(C(F)(F)F)c2)c1
inactive: DU-145 prostate 94% | K-562 leukemia 62.2% | MALME-3M melanoma 106% | MDA-MB-231 breast 80.4% | RXF 393 renal 87.6% | SF-268 CNS 84% | SF-295 CNS 69.2% | SF-539 CNS 101% | UACC-257 melanoma 81.3% | M14 melanoma 86.1% | HCT-15 colon 72.1% | HT29 colon 59.3% | SNB-75 CNS 80.4% | SNB-19 CNS 77.7% | PC-3 prostate 24.2% | SK-MEL-5 melanoma 84.2% | UACC-62 melanoma 68.4% | LOX IMVI melanoma 72.9% | SK-MEL-28 melanoma 85.8%

O=C1OC(=O)C2C3CC(c4ccccc43)C12 (stereo unspecified)
inactive: DU-145 prostate 145% | K-562 leukemia 111% | MALME-3M melanoma 101% | MDA-MB-231 breast 117% | RXF 393 renal 116% | SF-268 CNS 123% | SF-295 CNS 101% | SF-539 CNS 103% | UACC-257 melanoma 91.8% | M14 melanoma 112% | HCT-15 colon 94.5% | HT29 colon 112% | SNB-75 CNS 89.4% | SNB-19 CNS 107% | PC-3 prostate 92.1% | SK-MEL-5 melanoma 112% | UACC-62 melanoma 105% | LOX IMVI melanoma 103% | SK-MEL-28 melanoma 116%

O=C(O)c1cccc(S(=O)(=O)c2ccccc2)c1
inactive: DU-145 prostate 107% | K-562 leukemia 107% | MALME-3M melanoma 87.7% | MDA-MB-231 breast 123% | RXF 393 renal 101% | SF-268 CNS 103% | SF-295 CNS 95% | SF-539 CNS 98.5% | UACC-257 melanoma 105% | M14 melanoma 95.9% | HCT-15 colon 99.4% | HT29 colon 104% | SNB-75 CNS 84.2% | SNB-19 CNS 110% | PC-3 prostate 100% | SK-MEL-5 melanoma 97% | UACC-62 melanoma 101% | LOX IMVI melanoma 99% | SK-MEL-28 melanoma 98.9%

CCOC(=O)c1[nH]c(-c2ccc(Cl)cc2)cc1-c1cccnc1
inactive: DU-145 prostate 19% | MALME-3M melanoma 72.7% | MDA-MB-231 breast 40.3% | SF-268 CNS 46.6% | SF-295 CNS 10.9% | UACC-257 melanoma 86.3% | M14 melanoma 14.3% | HCT-15 colon 21.8% | SNB-19 CNS 52.9% | PC-3 prostate 14% | SK-MEL-5 melanoma 27.1% | UACC-62 melanoma 38.8% | LOX IMVI melanoma 48.5% | SK-MEL-28 melanoma 47.8%
active: K-562 leukemia 6.33% | RXF 393 renal -2.78% | SF-539 CNS -24.8% | HT29 colon 6.32% | SNB-75 CNS -1.8%

C=C1C(=O)O[C@H]2[C@H]1CC/C(C(=O)NCCOCCOCC(=O)Nc1ccc(OC)c(C(N)=O)c1O)=C\CC[C@@]1(C)O[C@@H]21
inactive: DU-145 prostate 101% | K-562 leukemia 82.6% | MALME-3M melanoma 86.9% | MDA-MB-231 breast 100% | RXF 393 renal 59.6% | SF-268 CNS 89.4% | SF-295 CNS 104% | SF-539 CNS 90.7% | UACC-257 melanoma 69.4% | M14 melanoma 99.3% | HCT-15 colon 101% | HT29 colon 88.1% | SNB-75 CNS 83.1% | SNB-19 CNS 95.1% | PC-3 prostate 97% | SK-MEL-5 melanoma 102% | UACC-62 melanoma 92.6% | LOX IMVI melanoma 95.3% | SK-MEL-28 melanoma 84.7%
